Activity calls are given as the source filed them.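 The calls were made as follows, unless noted: active = NADPH fluorescence slope more negative than the mean of all samples by about 3 SD, 99.7% confidence; inactive = the rest.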
Experiments:
[1] = inhibitors of TNFa-induced NFkB p65 translocation, primary screen, imaging, HUVEC, MLSMR starter and 10KST1 sets (AID 438;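 active = inhibition above 20% together with a positive visual image hit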;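 also: compound added about 3h40 before a 20 min TNFalpha stimulation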;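 as to inhibition: signal is the nuclear over cytoplasmic p65 intensity ratio per well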); conditions: HUVEC TNFa-induced p65 nuclear translocation; cell count: measured here: nuclei count (cytotoxicity indicator), at 2.08 µM; inhibition: at 2 µM, stronger effect = higher value, 0% TNFa-plus-vehicle, 100% no-TNFa wells
[2] = reduction of polyQ htt aggregates in cells – imaging, exon1htt(103Q)mCFP cells, high-content imaging, primary screen (AID 483;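 active = visual image review flags a hit and inhibition of aggregation exceeds 20%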;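 also: compound exposure lasted 3 days before fixation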;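 as to nuclei count: percent of the per-plate median nuclei count of sample wells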); conditions: exon1htt(103Q)mCFP cell line, aggregate imaging, at 2 µM; inhibition of aggregation: stronger effect = higher value; nuclei count: measured here: cell count, toxicity
[3] = endothelial E-selectin expression blockers – imaging, HUVEC, immunofluorescence, MLSMR starter and 10KST1 sets, primary screen (AID 487;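 active = visually confirmed hit in the image check and inhibition above 20%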;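 as to inhibition: signal is fraction of cell area covered by stained E-selectin grains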;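 as to nuclei count: 100% = median nuclei count of all wells on the same plate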); conditions: HUVEC TNFalpha-induced E-selectin immunofluorescence imaging, at 2 µM; inhibition: stronger effect = higher value; nuclei count: measured here: cell number, toxicity
[4] = target: Voltage-gated potassium channel subunit beta-2 (Rattus norvegicus) (UniProt P62483); test: inhibitors of rat Kvbeta2 reductase activity – biochemical, NADPH fluorescence, primary screen (AID 622;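 active = fluorescence slope higher than the sample average by over 3 SD, cut at about -0.22 in these data, passing the limit was not always enough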;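 also: slope of raw intensity against log time taken from 70 to 1610 s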); conditions: recombinant KvBeta, 4-cyanobenzaldehyde reduction, at 10 µM, stronger effect = higher value
[5] = target: Voltage-gated potassium channel subunit beta-2 (Rattus norvegicus) (UniProt P62483); test: enhancers of rat Kvbeta2 NADPH turnover – biochemical, NADPH fluorescence, primary screen (AID 623); conditions: Recombinant KvBeta, NADPH fluorescence decrease slope, 10 min; at 10 µM; stronger effect = lower value;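 also: fluorescence intensity change per second fitted from 20 to 320 s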
[6] = target: Alpha-2C adrenergic receptor (Homo sapiens) (UniProt P18825); test: compounds altering alpha2C-coupled GIRK flux – cell-based, HEK293 alpha2C/GIRK1/2, thallium flux, primary screen (AID 624;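 active = fluorescence slope after compound addition differing from the mean of all screened samples at 99.7% confidence, in either direction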;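 also: slope of fluorescence ratio to pre-addition baseline per second over 15 to 24 s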); conditions: thallium flux BTC fluorescence, at 10 µM, actives lie on both sides
[7] = blockers of RIG-like receptor reporter activation – cell-based, Sendai virus stimulus, luciferase, 10K MLSCN set, TLR/RLR signaling modifier project, primary screen (AID 602276;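 active = inhibition at or above 50% at 10 µM; inactive = inhibition below 50%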;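 also: firefly luciferase from ISG56 promoter only with Renilla not read in this screen; 0% = Sendai virus plus DMSO and 100% = medium plus DMSO without virus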); conditions: HEK293 RL24 IRF3 luciferase reporter, at 10 µM, stronger effect = higher value
[8] = TLR3 IRF3 reporter activation blockers – cell-based, poly I:C stimulus, luciferase, 10K MLSCN set, primary screen (AID 602277;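 active = inhibition of the reporter signal at or above 50%; inactive = inhibition below 50%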); conditions: HEK293-TLR3 RL24 IRF3 luciferase reporter, at 10 µM, stronger effect = higher value

Sequence of Voltage-gated potassium channel subunit beta-2 (Rattus norvegicus) (P62483 whole entry, looked up): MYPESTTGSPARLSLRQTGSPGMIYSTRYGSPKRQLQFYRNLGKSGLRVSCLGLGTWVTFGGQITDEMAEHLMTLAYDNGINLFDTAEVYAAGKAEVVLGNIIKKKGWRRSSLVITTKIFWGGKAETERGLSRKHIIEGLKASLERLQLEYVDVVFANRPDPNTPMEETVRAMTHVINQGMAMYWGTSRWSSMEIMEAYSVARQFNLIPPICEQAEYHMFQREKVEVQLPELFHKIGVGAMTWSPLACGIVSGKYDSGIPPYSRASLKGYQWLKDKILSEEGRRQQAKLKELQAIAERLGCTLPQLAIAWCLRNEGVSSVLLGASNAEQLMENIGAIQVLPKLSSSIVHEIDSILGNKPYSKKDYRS
Sequence of Alpha-2C adrenergic receptor (Homo sapiens) (P18825 whole entry, looked up): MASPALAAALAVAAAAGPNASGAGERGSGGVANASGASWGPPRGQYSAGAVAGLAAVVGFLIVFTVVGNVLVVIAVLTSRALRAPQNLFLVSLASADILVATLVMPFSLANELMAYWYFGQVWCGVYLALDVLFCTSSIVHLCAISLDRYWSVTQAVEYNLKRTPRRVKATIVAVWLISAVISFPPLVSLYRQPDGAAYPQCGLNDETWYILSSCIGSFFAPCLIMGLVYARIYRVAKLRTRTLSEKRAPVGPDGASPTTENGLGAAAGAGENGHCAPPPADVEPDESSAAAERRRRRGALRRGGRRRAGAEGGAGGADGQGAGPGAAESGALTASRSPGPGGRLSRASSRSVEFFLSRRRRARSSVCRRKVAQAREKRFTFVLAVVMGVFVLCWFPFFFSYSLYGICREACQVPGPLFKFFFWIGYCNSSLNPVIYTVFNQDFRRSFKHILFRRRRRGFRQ

Compound | cell count [1] | inhibition [1] | inhibition of aggregation [2] | nuclei count [2] [%] | nuclei count [3] [%] | fluorescence slope [4] | NADPH fluorescence slope [5] | slope [6] | inhibition [7] | inhibition [8] | inhibition [3]
Cc1cccc(NC(=O)CSc2nnc(-c3ccccc3C)o2)c1 | 414 | 0.8% (inactive) | -0.2% (inactive) | 92 | 116 | -0.32 (inactive) | -4.9e-05 (inactive) | 0.00441 (inactive) | -55.2% (inactive) | -86.9% (inactive) | 
CCOC(=O)c1cnn(-c2cc(C)c3cc(C)cc(C)c3n2)c1N | 494 | 9% (inactive) | -9.8% (inactive) | 110 | 152 | -0.545 (inactive) | 2e-05 (inactive) | 0.00906 (inactive) | -17.1% (inactive) | -21.2% (inactive) | 
Cn1c(=O)cc(OCCCC(=O)Nc2ccc3c(c2)OCCO3)c2ccccc21 | 361 | -3.3% (inactive) | -4.7% (inactive) | 101 | 113 | -0.511 (inactive) | -1.4e-05 (inactive) | 0.00629 (inactive) | -5.46% (inactive) | -1.3% (inactive) | -8.1% (inactive)
Cc1ccc2nc(NC(=O)C3CCCN(S(=O)(=O)c4cnc[nH]4)C3)sc2c1 (centres undefined) | 567 | 6.9% (inactive) | -11.1% (inactive) | 106 | 113 | -0.553 (inactive) | -6.7e-06 (inactive) | 0.00608 (inactive) | -43.1% (inactive) | -79.3% (inactive) | -42.7% (inactive)
CCOC(=O)c1cc(-c2ccc(N)cc2)sc1N | 588 | 14.8% (inactive) | 24% (inactive) | 90.5 | 100 | -0.433 (inactive) | -7.7e-05 (inactive) | 0.00189 (inactive) | -50.5% (inactive) | -117% (inactive) | 26.4% (inactive)
COc1ccc(S(=O)(=O)Nc2ccc(F)c(Cl)c2)cc1OC | 657 | -18.6% (inactive) | -7.4% (inactive) | 111 | 63 | -0.431 (inactive) | -2e-05 (inactive) | 0.00392 (inactive) | 12.4% (inactive) | 35.2% (inactive) | 57.8% (inactive)
